# Test results published in PubChem BioAssay (NCI).
# About 83,000 compounds went through this panel and 20% of them were active in at least one assay; those are over-represented in the sample as a whole.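 Percent growth is the endpoint: 0 to 100 indicates growth inhibition (40 means 60% inhibition), 0 means no net growth, and negative values indicate cell death.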 Values without a mark were called inactive. Active and inactive are the calls of the source. Rule for the calls: active = growth percent below 10; inactive = the rest.
# Tested on: TK-10 renal
# Assay: NCI-60 one-dose screen, 48 h (100 = growth as untreated, 0 = no growth, -100 = all killed)
# Details: 10 µM unless noted
row,SMILES,growth
1,CC1(C)[C@@H](O[C@@H]2OC[C@@H](O[C@@H]3O[C@H](CO)[C@@H](O)[C@H](O)[C@H]3O[C@@H]3OC[C@@H](O)[C@H](O)[C@H]3O)[C@H](O)[C@H]2O[C@@H]2O[C@H](CO)[C@@H](O)[C@H](O)[C@H]2O)CC[C@]2(C)[C@H]3CC[C@]45OC[C@@]6(CC[C@](C)(C=O)C[C@H]64)[C@H](O)C[C@@]5(C)[C@]3(C)CC[C@@H]12,-92.2% (active)
2,O=C(CCl)NNc1nccc(Nc2ccc(S(=O)(=O)Nc3ccncc3)cc2)n1,74.6%
3,CS(=O)(=O)Nc1cc(-c2ccc3ncc(C#N)c(Nc4ccc(F)c(Cl)c4)c3c2)cnc1Cl,-21.6% (active)
4,Cc1[nH]c(C2CC(c3ccc(C(F)(F)F)c(F)c3)=NN2c2ccccc2)c(C)c1C(=O)NCC(F)(F)F (stereo unspecified),151%
5,O=P(O)(O)OCC1OC(n2cnc3c(NCc4ccco4)ncnc32)C(O)C1O (stereo unspecified),60.9%
6,C=CN(C(=O)N1CCN(c2cc3c(cc2F)c(=O)c(C(=O)O)cn3C2CC2)CC1)c1nc(-c2ccc(OC)cc2)cs1,42.8%
7,CC(=O)Oc1ccc(OC(C)=O)c2ccccc12,103%
8,O=C1c2ccccc2C(=O)c2c1cc1c(c2[N+](=O)[O-])OCO1,-14.8% (active)
9,Cc1cccc2c1C[C@@]1(C2=O)C(c2ccc(C(C)(C)C)cc2)=NOS1=O (stereo partly specified),158%
10,COc1cccc(Nc2ncnc3cc(NC(=O)CCl)ccc23)c1,-13.2% (active)
11,NC(N)=NS(=O)(=O)c1ccc(NC2=C(I)C(=O)c3ncccc3C2=O)cc1,118%
